Screening data from PubChem.
Rows were chosen to be rich in hits. Some 1.6% of all compounds tested hit in one or more screens of this group.
KCNQ2 block: rat KCNQ2 potassium channel inhibitors, primary screen, cell-based, CHO-K1, FluxOR thallium flux, B-score. Potassium voltage-gated channel subfamily KQT member 2 (Rattus norvegicus), O88943. 20 min; stronger effect = lower value. B-score at 10 µM. actives 1.1% (n = 310,000);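 active = fluorescence ratio B-score at most minus 3 library SDs, with starting brightness B-score within 2 library SDs, cut at about -5.5 in these data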
KCNQ2 enhance: potentiators of rat KCNQ2 potassium channel. actives 0.54% (n = 310,000). Potassium voltage-gated channel subfamily KQT member 2 (Rattus norvegicus), O88943. B-score at 10 µM. CHO-K1 KCNQ2, FluxOR thallium flux fluorescence; stronger effect = higher value. AID 2239, 2010;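 active = fluorescence ratio B-score at least 3 SD of library B-scores, with initial fluorescence B-score within 3 of them, cut at about 5.3 in these data; same plate scores as AID 2156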;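 note: B-score of peak minus minimum over baseline fluorescence ratio after K+ and Tl+ stimulus; positive B-score means potentiation of KCNQ2 with more thallium influx and brighter signal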
Kir21 conf inh: mouse Kir2.1 channel blockers, retest, confirmation, cell-based, FluxOR thallium flux, duplicate | shares compounds with KCNQ2 enhance | Kir2.1-expressing cells, FluxOR thallium flux fluorescence; stronger effect = lower value | Tl flux remaining, % of negative control (stronger effect = lower value), % at 10 µM | actives 41% (n = 2,300);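 active = Primary-screen hit whose thallium flux fell at least 3 control SD below untreated wells in both duplicates, with normal baseline fluorescence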;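 note: 0% = blank wells without stimulus and 100% = stimulated no-compound controls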
Target sequence (P35561 whole entry, looked up): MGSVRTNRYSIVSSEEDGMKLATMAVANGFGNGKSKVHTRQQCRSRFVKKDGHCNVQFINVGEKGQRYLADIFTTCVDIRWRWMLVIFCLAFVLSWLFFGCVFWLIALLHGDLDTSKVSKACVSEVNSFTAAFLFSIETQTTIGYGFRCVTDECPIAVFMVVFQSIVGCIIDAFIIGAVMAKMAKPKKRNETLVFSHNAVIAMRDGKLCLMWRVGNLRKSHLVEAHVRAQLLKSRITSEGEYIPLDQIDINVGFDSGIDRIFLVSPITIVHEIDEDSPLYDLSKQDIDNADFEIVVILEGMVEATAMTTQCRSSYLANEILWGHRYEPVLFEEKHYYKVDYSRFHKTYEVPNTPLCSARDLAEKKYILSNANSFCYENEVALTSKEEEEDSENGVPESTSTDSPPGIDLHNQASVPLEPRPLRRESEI
HEK293 ctr: parental HEK293 activity in Kir2.1 inhibitor counter-screen; parental HEK293 cells, FluxOR thallium flux fluorescence; 0% = unstimulated blank wells; shares compounds with KCNQ2 enhance; FluxOR signal as % of negative control (100 = no effect), % at 10 µM; actives 19% (n = 2,300); AID 2105;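 active = dye signal at least 3 control SD above or below untreated wells in both duplicates, raw fluorescence within 3, either direction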;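 note: percent is based on the flux ratio of peak minus minimum fluorescence over baseline F0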
CHO-K1 Tl ctr: nonspecific thallium flux increase in parental CHO-K1, confirmation, counter-screen for KCNQ2 potentiator project, cell-based, FluxOR thallium flux, duplicate. actives 43% (n = 1,200). parental CHO-K1 cells, FluxOR thallium flux fluorescence; zero = vehicle mean+3SD, 100% = vehicle-minus-blank window. shares compounds with KCNQ2 enhance. AID 2282, 2010. activity increase over 3SD of controls, % at 10 µM;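 active = signal rise of at least 3 SD above the untreated control mean, in both duplicate wells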;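 note: counter screen of KCNQ2 potentiator hits so any rise reflects channel-independent effects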
KCNQ1 sel pot: human KCNQ1 channel potentiation off-target, confirmation, selectivity assay for KCNQ2 potentiator project, cell-based, CHO, FluxOR thallium flux; shares compounds with KCNQ2 enhance; CHO KCNQ1 stable, FluxOR thallium flux fluorescence; beyond 3SD, as % of vehicle-control signal; activation over 3SD threshold, % at 10 µM; actives 28% (n = 1,200);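 active = fluorescence ratio rise of at least 3 SD of vehicle wells above their mean, in both replicate wells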;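 note: 0% = vehicle mean plus 3 SD and 100% = vehicle minus unstimulated blank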
KCNQ2 pot conf: rat KCNQ2 channel potentiators, confirmation, cell-based, CHO, FluxOR thallium flux, duplicate. potentiation, less the hit threshold, % at 10 µM. actives 68% (n = 1,200). shares compounds with KCNQ2 enhance. CHO-KCNQ2 cells, FluxOR thallium flux fluorescence. AID 2287, 2010;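 active = fluorescence ratio rising 3 SD or more over the vehicle control mean in both replicates, plus primary screen hit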;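 note: peak minus minimum thallium fluorescence divided by baseline after K/Tl stimulus; 0% = vehicle mean plus 3 SD and 100% = vehicle minus unstimulated blank difference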
Kir2-1 sel: mouse Kir2.1 channel activation off-target, confirmation, selectivity assay for KCNQ2 potentiator project, cell-based, HEK293, FluxOR thallium flux; shares compounds with KCNQ2 enhance; HEK293 Kir2.1, FluxOR thallium flux fluorescence; activity over 3SD threshold, % at 10 µM; actives 2% (n = 1,200); AID 2345, 2010;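 active = fluorescence ratio rise of at least 3 SD above the vehicle-control mean, seen in both replicates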;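 note: 0% = vehicle mean plus 3 SD and 100% = vehicle minus no-stimulus blank window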
KCNQ2 W236L MoA: potentiators of retigabine-insensitive KCNQ2 W236L, mechanism study for KCNQ2 potentiator project, cell-based, rat KCNQ2 W236L, CHO, automated patch clamp. shares compounds with KCNQ2 enhance. automated patch clamp current. current increase over 3SD of negative controls (%), stronger effect = higher value, % at 25 µM. actives 10% (n = 940). AID 2558, 2010;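 active = current increase at least 3 SD of the untreated controls above them in both duplicate recordings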
Numbers without * were called inactive; i = inactive; . = no result shown.

SMILES	KCNQ2 block	KCNQ2 enhance	Kir21 conf inh	HEK293 ctr	others
Cc1cc(C(=O)NCc2ccc3c(c2)OCO3)ccc1[N+](=O)[O-]	i	3.62	.	.
CC(=O)Nc1cc2c3c(c1)CCC(=O)N3CCC2	i	.	.	.
Cn1nc(C(F)(F)F)c(/C=N/OC(=O)c2ccccc2)c1Cl	i	.	.	.
CN(NS(=O)(=O)c1ccc(F)cc1)c1ncc(C(F)(F)F)cc1Cl	i	0.59	.	.
CN(C)/C=C/C(=C\C(=O)C(F)(F)F)Nc1ccc(C(F)(F)F)cc1	i	.	.	.
CN(C(=O)c1ccccc1F)C(c1ccccc1)c1ccccc1	i	.	66.0%*	i
CCOC(=O)c1c(-c2ccccc2)oc2ccc(OC(C)C(=O)O)cc12 (centres undefined)	i	.	.	.
CCOc1cc(N2CCOCC2)c(OCC)cc1NC(=O)CC12CC3CC(CC(C3)C1)C2	i	23.4*	i	i	CHO-K1 Tl ctr=-18.4;KCNQ1 sel pot=-25.2;KCNQ2 pot conf=113.2*;Kir2-1 sel=-28.4;KCNQ2 W236L MoA=0.7%*
Cc1ccc(S(=O)(=O)CC(=O)N2CC(C)OC(C)C2)cc1 (centres undefined)	i	.	.	.
Cc1ccccc1-c1cc(C(=O)N2CCCC2)c2ccccc2n1	i	0.36	.	.
CN(C)C(=O)c1c2c(nc3ccccc13)CCCC2	i	1.69	.	.
COc1ccc(C(=O)NNC(=O)C(=O)Nc2cccc3ccccc23)cc1	i	10.2*	i	156.5%*	CHO-K1 Tl ctr=2.3*;KCNQ1 sel pot=-20.3;KCNQ2 pot conf=-2.0;Kir2-1 sel=-22.9;KCNQ2 W236L MoA=i
O=C(Nc1c(C(=O)N2CCOCC2)cnn1-c1ccccc1)c1ccc(F)cc1	i	.	.	.
O=C(CC(C(=O)O)c1cccc(Cl)c1Cl)c1ccccc1 (centres undefined)	i	0.01	.	.
O=C(NC(=S)N1CCN(c2ccc(Cl)cc2[N+](=O)[O-])CC1)c1cccs1	i	5.54*	i	151.0%*	CHO-K1 Tl ctr=52.8*;KCNQ1 sel pot=23.6*;KCNQ2 pot conf=8.6*;Kir2-1 sel=-32.1;KCNQ2 W236L MoA=i
CSc1nnc(NC(=O)c2nc(S(=O)(=O)Cc3cccc(C)c3)ncc2Cl)s1	i	13.4*	.	.	CHO-K1 Tl ctr=-9.0;KCNQ1 sel pot=4.6*;KCNQ2 pot conf=83.6*;Kir2-1 sel=-61.6;KCNQ2 W236L MoA=35.3%*
CC1(c2cccc(Br)c2)NC(=O)N(CC(=O)Nc2ccc(S(N)(=O)=O)cc2)C1=O (centres undefined)	i	0.47	.	.
CCN1C(=O)[C@@H]2[C@H](C1=O)[C@@H]1C(=O)Nc3ccccc3C(=O)N1[C@@H]2c1cccc(Cl)c1	i	0.59	.	.
Cc1ccccc1-c1nnc(NC(=O)CSc2nc3ccccc3s2)s1	i	.	.	.
COc1cc(CNCCN2CCOCC2)ccc1OCc1ccc(Cl)cc1	i	0.08	.	.
O=C(Cn1cnc([N+](=O)[O-])n1)NCCO	i	2.2	.	.
CCOc1cc(Br)c(CC(=O)NC2CCCCCC2)cc1OCC	i	13.6*	i	i	CHO-K1 Tl ctr=1.1*;KCNQ1 sel pot=14.3*;KCNQ2 pot conf=14.8*;Kir2-1 sel=-34.0;KCNQ2 W236L MoA=i
Cc1cc(C)c2ccc(NN)nc2c1O	i	.	.	.
Cc1ccc(OCC(O)Cn2c(=N)n(Cc3ccccc3)c3ccccc32)cc1 (centres undefined)	i	.	37.5%*	i
Oc1c(Cl)cc(Cl)cc1Sc1cc(Cl)cc(Cl)c1O	i	44.7*	i	375.0%*	CHO-K1 Tl ctr=47.1*;KCNQ1 sel pot=-3.1;KCNQ2 pot conf=222.7*;Kir2-1 sel=-29.6;KCNQ2 W236L MoA=i
SMILES	KCNQ2 block	KCNQ2 enhance	Kir21 conf inh	HEK293 ctr	others
COc1ccccc1N(CC(O)COc1ccccc1C)S(=O)(=O)c1ccccc1 (centres undefined)	i	.	.	.
C/C(=N\OCc1nc2ccccc2c(=O)n1/N=C/c1cc([N+](=O)[O-])ccc1O)c1ccccc1	i	2.15	.	.
Cc1nc2ccccc2n1Cc1ccccc1	i	.	.	.
COc1ccc2ncc(S(=O)(=O)c3ccccc3)c(N3CCN(c4ccccc4)CC3)c2c1	i	.	.	.
CCCn1c(N)c(C(=O)CN2CCc3ccccc3C2)c(=O)n(C)c1=O	i	.	.	.
CN1CCN(C(=O)C2CCC(=O)N(Cc3cccc(C(F)(F)F)c3)C2)CC1 (centres undefined)	i	.	.	.
CSc1ncccc1C(=O)NC(C)C1CC2CCC1C2 (centres undefined)	i	.	.	.
CN[C@H]1CC[C@@H](c2ccc(Cl)c(Cl)c2)c2ccccc21	i	.	32.0%*	i
CCOC(=O)C1=C(C)NC(C)=C(C(=O)OCC)C1c1cn(-c2ccccc2)nc1-c1ccco1	i	11.4*	i	i	CHO-K1 Tl ctr=16.8*;KCNQ1 sel pot=85.5*;KCNQ2 pot conf=-12.1;Kir2-1 sel=-16.8
CN1CCN(CC(=O)N2c3ccccc3C(C)(c3ccc(Cl)cc3)CC2(C)C)CC1 (centres undefined)	i	0.07	.	.
Fc1ccc(NC(=S)Nc2ccccc2N2CCOCC2)cc1Cl	i	.	63.0%*	134.5%*
COc1ccc2c(c1)CCCC21SC(NC(C)=O)=NN1C(C)=O (centres undefined)	i	2.85	.	.
Cc1ccc(CNCC(=O)Nc2cccc(S(=O)(=O)NC3=NCCCCC3)c2)cc1	i	.	.	.
Cc1oc(-c2ccc(Cl)cc2)nc1CN1CCC(C(=O)NCCCN2CCOCC2)CC1	i	0.21	.	.
CC1=CC(C)(C)N2C(=O)C3(NCCc4c3[nH]c3ccccc43)c3cc(C)cc1c32 (centres undefined)	i	.	.	.
COc1ccc(CN(C)CC(O)COC(c2ccc(OC)cc2)c2ccc(OC)cc2)cc1 (centres undefined)	i	.	49.5%*	i
CCOc1ccc(S(=O)(=O)NCCC(=O)N(CC)CC(=O)Nc2c(F)cccc2F)cc1	i	.	.	.
